# Compound activity deposited in PubChem by several laboratories.
# RecA splice inh – inhibitors of M. tuberculosis RecA intein splicing. 290,000 tested, 0.75% active. inhibition, % (test concentration not listed). cell-free RecA intein splicing, fluorescence; in the data active means inhibition above about 30%;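 further: 0% = vehicle wells and 100% = reference inhibitor control wells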
# UGM FP inh – blocks M. tuberculosis UGM enzyme | inhibition, % at 10 µM | purified UGM, fluorescence polarization probe displacement | 320,000 tested, 0.06% active | P9WIQ1; in the data active means inhibition above about 10%, passing the limit was not always enough
# Mtb FBA inh – Mtb fructose-bisphosphate aldolase inhibition; P9WQA3; 360,000 tested, 2.3% active; inhibition, % at 1 µM; purified M. tuberculosis FBA, fluorescence read-out;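 further: 0% = vehicle and 100% = reference inhibitor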
# Target sequence (P9WQA3 whole entry, looked up): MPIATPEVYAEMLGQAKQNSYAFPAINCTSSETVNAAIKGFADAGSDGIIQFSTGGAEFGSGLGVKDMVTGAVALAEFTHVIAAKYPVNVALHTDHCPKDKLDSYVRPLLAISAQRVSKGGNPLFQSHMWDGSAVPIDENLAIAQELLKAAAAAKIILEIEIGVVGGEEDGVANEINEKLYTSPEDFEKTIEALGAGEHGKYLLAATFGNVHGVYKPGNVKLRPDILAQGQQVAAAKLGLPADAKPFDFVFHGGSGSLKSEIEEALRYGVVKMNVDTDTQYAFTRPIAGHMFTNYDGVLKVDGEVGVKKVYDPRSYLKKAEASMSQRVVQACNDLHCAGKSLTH
# Vc quorum ag – inducers of Vibrio cholerae quorum light production without autoinducers; V. cholerae BH1578 lux reporter, luminescence, 6 h; activation, % at 18.7 µM; 350,000 tested, 0.16% active; in the data active means activation mostly above about 9.7%, no sharp cut-off
# Rv3671c protease – inhibits the M. tuberculosis serine protease Rv3671c. inhibition, % at 5.96 µM. 320,000 tested, 0.048% active. P9WHR9. AID 2606; in the data active means inhibition above about 38%;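 further: extracellular domain of Rv3671c used as enzyme; 0% = enzyme with DMSO and 100% = no enzyme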
# GDH-TPI counter-1 – GDH-TPI coupled enzyme inhibition counter-screen | AID 588335 | inhibition, % at 4.8 µM | 360,000 tested, 1.2% active | GDH-TPI coupled enzyme counterscreen, NADH absorbance; in the data active means inhibition above about 30%;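 further: 0% = DMSO wells and 100% = wells lacking the enzyme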
# Mtb FBA confirm – Mtb FBA inhibition, confirmed; shares compounds with Mtb FBA inh; inhibition, % at 1 µM; 5,600 tested, 78% active; purified M. tuberculosis FBA, fluorescence read-out; AID 651616;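 further: 0% = vehicle wells and 100% = reference inhibitor wells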
# GDH-TPI counter-2 – inhibits GDH-TPI coupling enzymes, flagging Mtb FBA hits. shares compounds with Mtb FBA inh. GDH-TPI coupled enzyme counterscreen, fluorescence. inhibition, % at 1 µM. 5,600 tested, 81% active. AID 652141; in the data active means inhibition above about 10%
# * hit, by the source's call; i = inactive; / = not tested or not shown; + = active, no number. The list is not random: actives were taken first. Their share in the collection is about 4.1%. Unless noted, no stated cut-off is given here; in the data, active means inhibition above about 27%; inactive means the rest.
SMILES,RecA splice inh,UGM FP inh,Mtb FBA inh,Vc quorum ag,Rv3671c protease,GDH-TPI counter-1,Mtb FBA confirm,GDH-TPI counter-2
CCOC(=O)c1cc2cc(OC)ccc2[nH]1,5,1,41*,-3,-3,5,45*,42*
O=C(/C=C/c1ccc(Cl)c(C(F)(F)F)c1)N1CCN(c2ccccn2)CC1,3,0,93*,i,-13,5,143*,129*
CCCCc1cc(=O)oc2c(C)c(OCC(=O)NCc3ccccn3)ccc12,-7,0,3,0,-8,-12,/,/
CC1CC(C)CN(c2oc(-c3ccccc3F)nc2C#N)C1 (stereo unspecified),-3,-2,60*,1,7,10,101*,78*
CCCCN(C)CCCNC(=O)c1cn(CC)c2ccc(S(=O)(=O)N3CCOCC3)cc2c1=O,1,1,-1,0,2,16,/,/
CC(C)(C)NC(=O)CC1C[C@H](C(=O)N2CCOCC2)[C@@]2(CCC3CCCC3)c3[nH]c4ccccc4c3CCN2C1=O (stereo partly specified),/,-2,4,i,13,8,/,/
CNc1cncc(-c2ccccc2NC(C)=O)n1,/,/,19,0,/,12,/,/
OCCCNc1ncnc2sc(-c3ccccc3)cc12,1,8,30*,-1,9,23,55*,45*
Cc1ccc(S(=O)(=O)NC(CC(C)C)C(=O)Nc2ccncc2)cc1 (stereo unspecified),4,-2,4,0,7,0,/,/
O=C(COc1ccc(F)cc1)Nc1nnc(-c2ccncc2)s1,-2,2,47*,7,2,25,90*,66*
COc1ccc(/C=C/C(=O)O)cc1,/,/,4,-1,-3,1,/,/
COc1ccc(-c2c(C)oc3c(CN4CCN(CCO)CC4)c(O)ccc3c2=O)cc1OC,-7,-5,31*,1,3,12,64*,58*
C[n+]1ccccc1Nc1cc([N+](=O)[O-])ccc1N,2,0,1,-1,7,21,/,/
O=C(Nc1ccc2c(c1)CCCN2C(=O)c1cccs1)c1c(F)cccc1Cl,7,-2,99*,-1,8,24,+,200*
O=C(Nc1ccc2oc(-c3cccnc3)nc2c1)c1cccnc1,/,2,6,-26,6,-2,/,/
O=C(O)C1Cn2c(nc3c(c2=O)C2(CCCC2)Cc2ccccc2-3)S1 (stereo unspecified),0,1,35*,0,-12,8,-9,-5
CCn1c(=O)c2cc(C(=O)NCCN(C)C)sc2c2ccccc21,1,2,62*,i,1,16,105*,89*
COc1cc(N)c(C(=O)c2nccc3cc(OC)c(OC)cc23)cc1OC,18,-1,-3,i,9,9,/,/
CN(C)c1ccc(-c2ccnc3c2CC(C)(C(=O)NCc2cccc(Cl)c2)O3)cc1 (stereo unspecified),/,/,62*,1,/,18,58*,39*
CN1CCc2c(C#N)c(N3CCCCC3)nc(N3CCOCC3)c2C1,-3,2,/,/,0,/,/,/
Cn1c(=O)c2cc3ccccc3nc2n(C)c1=O,1,-2,36*,0,1,13,59*,51*
CCOC(=O)N1CCN(C(=O)c2cccn3c(=O)c4sccc4nc23)CC1,/,0,66*,i,0,53*,9,-6
CCN(C(=O)c1cc2c(=O)n3ccccc3nc2s1)C1CCCCC1,-38,2,72*,0,4,7,56*,32*
Cn1c(=O)c2cc3ccc(Cl)cc3nc2n(C)c1=O,-7,-2,4,i,-5,1,/,/
COc1cc(OC)cc(-c2c(C#Cc3ccsc3)c3cc(Br)ccc3n2C)c1,/,1,13,-5,-6,9,/,/
SMILES,RecA splice inh,UGM FP inh,Mtb FBA inh,Vc quorum ag,Rv3671c protease,GDH-TPI counter-1,Mtb FBA confirm,GDH-TPI counter-2
O=c1[nH]c2cc3c(cc2cc1C(c1nnnn1Cc1ccccc1)N1CCN2CCCC2C1)OCCO3 (stereo unspecified),-3,/,35*,i,5,23,+,134*
Cc1c(CCC(=O)O)c(=O)oc2cc(OCc3cccc(Cl)c3)ccc12,-1,0,91*,i,-5,12,115*,109*
CC(C)C(=O)Nc1ccc2c(c1)C(=O)N(CCC(=O)O)C2=O,-1,-3,40*,/,6,6,97*,81*
Cc1ccc(CCN2CC(C(=O)NCCCN3CCCCC3)CC2=O)cc1 (stereo unspecified),1,1,1,i,0,3,/,/
CCOC(=O)c1sc(C)c2c(=O)n(CCc3ccccc3)nnc12,12,1,-7,i,-5,-2,/,/
Cc1ccc2nc3n(c(=O)c2c1)-c1ccccc1C(=O)NC3Cc1ccc(O)cc1 (stereo unspecified),/,-3,/,/,-1,/,/,/
Cn1c2ccccc2c(=O)c2ccc(NCc3ccc4c(c3)OCO4)cc21,/,/,88*,-1,/,15,175*,110*
COc1cc(/C=C/C(=O)c2ccc3c(c2)OCO3)cc(OC)c1OC,/,0,0,1,7,10,/,/
COc1ccccc1CNC(=O)CN(C)CC(=O)Nc1ccc(F)c(F)c1F,/,-2,-1,0,4,2,/,/
O=C1CCC(C(=O)N2CCc3c(Cl)cccc3C2)CN1CCCN1CCOCC1 (stereo unspecified),-1,-4,-1,1,/,1,/,/
CC1CN(Cc2c(O)ccc3c(=O)c(-c4ccccc4)coc23)CC(C)O1 (stereo unspecified),-3,2,90*,i,2,25,-6,-6
O=C(Cc1cccc2ccccc12)Nc1ccc(O)cc1C(=O)O,-27,-3,32*,1,3,4,4,1
CCCCN(C(=O)COC(=O)c1sccc1C)c1c(N)n(CCC)c(=O)[nH]c1=O,/,/,-2,i,/,0,/,/
CC1CN(c2ccccn2)C(C)CN1C(=S)Nc1ccccc1 (stereo unspecified),/,/,2,7,/,-2,/,/
COc1ccc2oc(C(=O)OCC(=O)N3CC(C)OC(C)C3)c(C)c2c1 (stereo unspecified),0,-2,36*,0,0,-11,25,23*
COc1cc2c(cc1OC)C(c1ccccc1F)NCC2 (stereo unspecified),1,0,-1,i,2,-5,/,/
COc1cccc2c(=O)c3ccoc3n(C)c12,-2,4,40*,-1,1,22,75*,57*
COCCSc1nc(N)c2c3c(sc2n1)CN(C)CC3,-4,3,52*,0,0,19,70*,48*
